This is an account of results in PubChem BioAssay.

SMILES strings stand for the structures. Measured potencies and affinities stand elsewhere. Active and inactive are the calls of the source. No cut-off is given here; in the data, nearly all actives have IC50 up to about 0.91 µM.

Calcium-dependent protein kinase 4 (Plasmodium falciparum (isolate 3D7)), sequence (Q8IBS5 whole entry, looked up): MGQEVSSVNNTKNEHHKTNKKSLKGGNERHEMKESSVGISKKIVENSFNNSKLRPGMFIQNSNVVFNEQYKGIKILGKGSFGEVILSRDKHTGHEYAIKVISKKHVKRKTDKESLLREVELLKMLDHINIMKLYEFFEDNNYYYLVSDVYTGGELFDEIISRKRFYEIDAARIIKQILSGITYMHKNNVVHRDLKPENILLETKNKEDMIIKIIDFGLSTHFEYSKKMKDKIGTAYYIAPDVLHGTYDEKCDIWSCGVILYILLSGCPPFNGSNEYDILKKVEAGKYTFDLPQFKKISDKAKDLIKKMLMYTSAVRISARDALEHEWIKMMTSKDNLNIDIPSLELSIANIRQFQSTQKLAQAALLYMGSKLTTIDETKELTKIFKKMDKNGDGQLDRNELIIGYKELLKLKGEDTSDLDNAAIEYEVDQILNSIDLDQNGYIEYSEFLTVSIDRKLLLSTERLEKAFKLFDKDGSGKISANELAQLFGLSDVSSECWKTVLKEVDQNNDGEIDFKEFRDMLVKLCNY

The assay has as its target Calcium-dependent protein kinase 4 (Plasmodium falciparum (isolate 3D7)) (UniProt Q8IBS5). Kind of assay: PfCDPK4 kinase inhibitors, biochemical, TCAMS library (AID 1159588). The following applies: recombinant PfCDPK4, Kinase-Glo ATP depletion luminescence.
For `CC(C)Nc1nc(NCCc2cnc[nH]2)nc(Nc2ccc(Oc3ccccc3)cc2)n1`, the outcome was inactive.

Take `CN(C)CCCNCc1ccc(-c2ccc(F)c(Cl)c2)o1`: the result was inactive.

In the case of `COc1ccccc1Cc1nc2ccccc2nc1SCC(=O)Nc1cccc(C(F)(F)F)c1`, the outcome was inactive.

In the case of `CN1CCC(N2CCN(Cc3ccc(-c4ccc(-c5nc6ccccc6[nH]5)s4)cc3)CC2)CC1`, the result was inactive.

Consider `Cn1cnc2c(Nc3ccncc3)nc(-c3ccc(OC(F)(F)F)cc3)nc21`, for which the outcome was inactive.

Take `CCc1cn2c3c(cc(C(=O)N[C@@H](Cc4ccccc4)[C@H](O)CNCC(C)C)cc13)N(C)S(=O)(=O)CC2`: the result was inactive.

For `O=C(/C=C/c1cccc(Cl)c1)Nc1ccc2nc(CN3CCCC3)ccc2c1`, the result was inactive.

Regarding `O=C(C=Cc1ccc(Cl)c(Cl)c1)NCCCCCN1CCCC(CCCNC(=O)c2sc3ccccc3c2Cl)C1` (stereo not given), the result was inactive.

Consider `CC(=O)NCCNc1nccc(N2CCc3ncnc(Nc4ccc(OCc5cccc(F)c5)c(Cl)c4)c3C2)n1`, for which the result was inactive.

With `Cc1c(-c2cccc(CNCCc3ccc(Cl)cc3)c2)cnc(N)c1C`, the result was inactive.

Consider `CCCCn1c(Sc2ccc(C#N)c([N+](=O)[O-])c2)nnc1-c1cc(OC)cc(OC)c1`, for which the outcome was inactive.

In the case of `Cc1cc(N2CCN(CC3CCCCC3)CC2)nc(Nc2ccc(Br)cc2)n1`, the result was inactive.

For the compound `O=c1[nH]c(NCCCNCc2cc3c(Cl)cc(Cl)cc3[nH]2)nc2ccsc12`, the outcome was inactive.

`Cc1cccc2[nH]c(-c3ccc(-c4cccc(NC(=O)c5ccncc5)c4)cc3)nc12`: the result was inactive.

Take `Clc1ccc2c(N3CCCNCC3)ccnc2c1`: the outcome was inactive.

Regarding `Cc1ccc2c(NN=Cc3cccc(Cl)c3)cc(C)nc2c1`, the outcome was inactive.

As for `COc1ccc2nccc([C@@H](O)CN3CCC(NCc4ccc5c(c4)N(C)C(=O)CO5)CC3)c2c1`, the result was inactive.

For `COc1ccc(CC(=O)Nc2ccc(Nc3nc(C)cc(N4CCCC4)n3)cc2)cc1`, the result was inactive.

For the compound `CCCc1ccc(S(=O)(=O)Nc2ccc3c(c2)CCC3)cc1`, the outcome was inactive.

`NC(=O)c1ccsc1NC(=O)CNC(c1ccc(F)cc1)c1cccs1` (stereo not given): the outcome was inactive.

For `COc1ccc(S(=O)(=O)Nc2cc(Br)cc3c2OCCC3)cc1N1CCN(C(=O)C(Cl)(Cl)Cl)CC1`, the outcome was inactive.

As to `CN1CCN(c2ccc(Nc3c(C(N)=O)cnc4cc(-c5ccoc5)ccc34)cc2C(F)(F)F)CC1`, the result was inactive.

For the compound `Cc1cc(N[C@@H](CC(C)C)C(=O)NCCOc2ccccc2)nc(Nc2ccccc2)n1`, the outcome was inactive.

`COc1cc(C(=O)NC2CCN(Cc3ccccc3)CC2)ccc1-c1nc2cc(Cl)c(Cl)cc2[nH]1`: the outcome was inactive.

Turning to `CN(CCN)Cc1cccc(-c2ccc(-c3nc4ccc(C(F)(F)F)cc4[nH]3)s2)c1`, the result was inactive.

As to `CCc1c[nH]c2c(N3CCCC3=O)cc(C(=O)N[C@@H](Cc3ccccc3)[C@H](O)CNC(C)(C)c3cccc(C(F)(F)F)c3)cc12`, the result was inactive.

For `CC(=O)Nc1cccc(C(=O)Nc2nc3ccc(-c4cc(=O)[nH]c(Nc5ccccc5Cl)n4)cc3[nH]2)c1`, the outcome was inactive.

Regarding `Cc1nn(-c2ccccc2)c2sc(C(=O)N(CCCN(C)C)c3nc(-c4ccccc4)cs3)cc12`, the outcome was inactive.

As for `COc1ccc(CNC(=O)C2Cc3ccccc3CN2Cc2ccc3ccccc3c2)cc1` (stereo not given), the outcome was inactive.

Turning to `c1cc(-c2ccc(CN3CCCCC3)cc2)cc(-c2nc3ccccc3[nH]2)c1`, the result was inactive.

For the compound `Cn1c2c(c3ccccc31)CN(CCC1(c3ccc(Cl)c(Cl)c3)CN(C(=O)Cc3ccccc3)CCO1)CC2` (stereo not given), the result was inactive.

Turning to `CN(C)CCCNCc1ccc(-c2ccc(C(F)(F)F)cc2)cc1`, the result was inactive.

For `CCCc1cc(OC)c(CC2c3cc(O)c(Cl)cc3CCN2C)cc1OC` (stereo not given), the result was inactive.

Take `c1ccc(Nc2nc(-c3ccccn3)cs2)nc1`: the outcome was inactive.

Take `N#Cc1ccc(NC(=O)c2ccc(Cc3ccc4c(c3)CCN(C3CCC3)CC4)cn2)cc1`: the outcome was inactive.

As to `Cc1cccc2[nH]c(-c3ccc(-c4cccc(CN5CCC(N)C5)c4)s3)nc12` (stereo not given), the outcome was inactive.

For `COc1ccc2ncc(F)c(CCN3C[C@H](CNCc4ccc5ccccc5c4)[C@H](O)C3)c2n1`, the result was inactive.

Consider `Cn1nc(C(F)(F)F)c(-c2ccc(Br)cc2)c1NC(=O)Nc1ccc(F)cc1F`, for which the result was inactive.

Take `CCOC(=O)N1CCN(CCCNc2c3ccccc3nc3ccccc23)CC1`: the outcome was inactive.

As to `N#Cc1ccc2c(c1)CCN(CCC1CCC(NC(=O)Nc3ccnc4ccccc34)CC1)C2` (stereo not given), the outcome was inactive.
